Test results from PubChem BioAssay (EPA / NIEHS).
Inconclusive results are not listed. Activity calls are given as the source filed them. The calls were made as follows, unless noted: active = hit-call score of the fitted dose curve at least 0.9, where 1 is the maximum; inconclusive = response in the unintended direction; inactive = score below 0.9.

Legend:
[1] = target: Bile acid receptor (Homo sapiens) (UniProt Q96RI1); assay: ATG_IR1_CIS: Attagene CIS-FACTORIAL HepG2 Assay for human Nuclear Receptor Subfamily 1 Group H Member 4 (NR1H4), IR1 submotif (AID 2282946; active = hit-call score of the fitted dose curve at least 0.9, where 1 is the maximum; inactive = score below 0.9); conditions: IR1 reporter transcription, actives raise or lower the signal
Summary of the method: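 Cells (human HepG2) carry transiently transfected cis-promoter reporter transcription units. Compounds are incubated 24 h, total RNA is reverse-transcribed and amplified, and labelled fragments are resolved by capillary electrophoresis. Curves use DMSO as baseline.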

[2] = ATG_PPRE_CIS: Attagene CIS-FACTORIAL HepG2 Assay for human Peroxisome Proliferator-activated Response Element (PPRE) (AID 2282958; active = hit-call score of the fitted dose curve at least 0.9, where 1 is the maximum; inactive = score below 0.9); conditions: HepG2 PPRE cis-element reporter, Attagene transcription factor profiling; actives raise or lower the signal
Summary of the method: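 Read-out: fluorescent reporter mRNA fragments resolved by capillary electrophoresis after RT-PCR. HepG2 cells carried transiently transfected PPRE-driven cis reporter constructs and were dosed for 24 h; gain or loss of signal fitted relative to DMSO.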

[3] = target: Glucocorticoid receptor (Homo sapiens) (UniProt P04150); assay: ATG_GR_TRANS: Attagene TRANS-FACTORIAL HepG2 Assay for human Glucocorticoid Receptor (GR) (AID 2282978); conditions: HepG2 Attagene TRANS GR reporter, mRNA transcription;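 also: activators score as hits since higher reporter transcript over DMSO is fitted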
Summary of the method: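 Transient MRTU transfection of HepG2 (GAL4-UAS reporters, exogenous NR-GAL4 chimeras), 24 h dosing. Readout: reporter transcript via RT-PCR + capillary electrophoresis fluorescence. Positive direction vs DMSO baseline.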

[4] = target: Oxysterols receptor LXR-alpha (Homo sapiens) (UniProt Q13133); assay: ATG_LXRa_TRANS: Attagene TRANS-FACTORIAL HepG2 Assay for human Liver X Receptor alpha (LXRa) (AID 2282980); conditions: HepG2 Attagene TRANS reporter, LXRa transactivation
Summary of the method: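 In this multiplexed TRANS system, compounds act on HepG2 cells carrying GAL4-UAS reporter units and a receptor-GAL4 fusion for 24 h. Induced reporter RNA is amplified, fluorescently labelled and sized by capillary electrophoresis, with DMSO as baseline.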

[5] = target: Nuclear receptor subfamily 4 group A member 2 (Homo sapiens) (UniProt P43354); assay: ATG_NURR1_TRANS: Attagene TRANS-FACTORIAL HepG2 Assay for human Nuclear Receptor Related Protein 1 (NURR1) (AID 2282985); conditions: HepG2 Attagene TRANS reporter, mRNA readout
Summary of the method: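 Cells: HepG2, transiently transfected. Exposure: 24 h. Detection: fluorescence of labelled RT-PCR products separated by capillary electrophoresis; upward fit versus DMSO.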

[6] = target: Peroxisome proliferator-activated receptor gamma (Homo sapiens) (UniProt P37231); assay: ATG_PPARg_TRANS: Attagene TRANS-FACTORIAL HepG2 Assay for human Peroxisome Proliferator-activated Receptor-gamma (PPARg) (AID 2283007)
Summary of the method: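 Read-out: reporter mRNA induction, detected by fluorescence after RT-PCR and capillary electrophoresis. Transiently transfected human HepG2 liver cells carrying a chimeric NR-Gal4 construct were dosed for 24 h; activity was fitted upward relative to DMSO.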

[7] = target: human Thyroid Receptor alpha (THRa1), THRA (gene 7067) (UniProt P10827); assay: ATG_THRa1_TRANS: Attagene TRANS-FACTORIAL HepG2 Assay for human Thyroid Receptor alpha (THRa1) (AID 2283014)
Summary of the method: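 Measured here is mRNA from a GAL4-UAS reporter in transfected HepG2 cells carrying a Gal4-fused receptor, 24 h post-dose. DMSO served as negative control and baseline.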

[8] = target: human Vitamin D Receptor (VDR), VDR (gene 7421) (UniProt P11473); assay: ATG_VDR_TRANS: Attagene TRANS-FACTORIAL HepG2 Assay for human Vitamin D Receptor (VDR) (AID 2283022)
Summary of the method: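 Multiplexed TRANS reporter in HepG2; 24 h treatment; reporter mRNA by RT-PCR plus capillary electrophoresis; upregulation scored relative to DMSO.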

[9] = ATG_XTT_Cytotoxicity: Cytotoxicity Assessment in the Attagene TRANS-FACTORIAL HepG2 Assay (AID 2283584)
Summary of the method: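 24 h chemical exposure of reporter-transfected HepG2; XTT signal loss vs DMSO indicates cytotoxicity.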

[10] = ACEA_ER_AUC_viability: ACEA Biosciences xCELLigence Real-Time Cell Analysis on Estrogen Receptor Agonism for Viability (AID 2283782);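 also: continuous compound exposure with impedance area under curve over 80 h; hit means loss of impedance signal meaning reduced cell growth or viability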
Summary of the method: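 T-47D; phenol red-free RPMI1640 + 10% CS-FBS; 8 conc., 1:4 serial, max 100 uM final, ≤0.5% DMSO; n = 2; continuous exposure; impedance monitored to 80 h post-dose; AUC vs DMSO.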

[11] = CCTE_Harrill_HTTr_Viability_MCF7: CCTE's 6-hour Cell Viability Assessment for the High-Throughput Transcriptomics (HTTr) Platform, in MCF-7 cells cultured in DMEM + 10% fetal bovine serum, Harrill Lab (AID 2284010; active = hit-call score of the fitted dose curve at least 0.9, where 1 is the maximum; inactive = score below 0.9)
Summary of the method: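 Membrane integrity was scored by high-content imaging of propidium iodide dye exclusion after a 6 h exposure across an eight-point dilution series. Data were fitted bidirectionally relative to DMSO as negative control and baseline.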

[12] = CCTE_Harrill_HTTr_Apoptosis_MCF7: CCTE's 6-hour Apoptosis Assessment for the High-Throughput Transcriptomics (HTTr) Platform, in MCF-7 cells cultured in DMEM + 10% fetal bovine serum, Harrill Lab (AID 2284011; active = hit-call score of the fitted dose curve at least 0.9, where 1 is the maximum; inactive = score below 0.9)
Summary of the method: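 Apoptosis in MCF-7 cells grown in DMEM with 10% fetal bovine serum was scored after a six hour exposure by high content imaging of caspase-3/7 activation (CellEvent Caspase 3/7 Green), with DMSO serving as negative control and baseline.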

[13] = target: Nuclear receptor subfamily 1 group I member 3 (Homo sapiens) (UniProt Q14994); assay: ATG_CAR_TRANS: Attagene TRANS-FACTORIAL HepG2 Assay for human Constitutive Androstane Receptor (CAR) (AID 2282969); conditions: HepG2 Attagene TRANS-FACTORIAL CAR reporter;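 also: activators raise reporter mRNA above DMSO so AC50 marks induction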
Summary of the method: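 Readout is reporter mRNA induction, quantified by fluorescent primer extension and capillary electrophoresis after RT-PCR. Cells were HepG2 transiently carrying chimeric NR-Gal4 constructs with GAL4-UAS reporters, treated for 24 h; activity scored upward from DMSO.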

[14] = target: human Peroxisome Proliferator-activated Receptor alpha (PPARa), PPARA (gene 5465) (UniProt Q07869); assay: ATG_PPARa_TRANS: Attagene TRANS-FACTORIAL HepG2 Assay for human Peroxisome Proliferator-activated Receptor alpha (PPARa) (AID 2283001);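 as to AC50: potency for gain of reporter signal over DMSO so agonist or activator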
Summary of the method: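 Reporter transcripts from GAL4-UAS units in transfected HepG2 were quantified 24 h after dosing. Detection used reverse transcription, PCR, fluorescent primer extension and capillary electrophoresis, with DMSO as baseline.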

[15] = target: human RAR-related Orphan Receptor gamma (RORg), RORC (gene 6097) (UniProt P51449); assay: ATG_RORg_TRANS: Attagene TRANS-FACTORIAL HepG2 Assay for human RAR-related Orphan Receptor gamma (RORg) (AID 2283011)
Summary of the method: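 Chimeric RORg-Gal4 transactivation in transfected HepG2; 24 h exposure; RT-PCR/capillary electrophoresis readout of reporter mRNA, DMSO baseline.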

[16] = TOX21_p53_BLA_p3_viability: Viability Assessment in the Tox21 HCT-116 p53 Agonism Beta-lactamase Assay, Phase 3 (AID 2283593);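 also: cells exposed to compound for 16 h before reading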
Summary of the method: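 Cellular ATP was quantified by CellTiter-Glo luminescence, read after 30 min at room temperature. Beforehand, HCT116 cells (4000/well) received compound 5 h post-seeding, 217-fold diluted from DMSO, then incubated 16 h at 37C.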

[17] = target: Oxysterols receptor LXR-beta (Homo sapiens) (UniProt P55055); assay: ATG_LXRb_TRANS: Attagene TRANS-FACTORIAL HepG2 Assay for human Liver X Receptor beta (LXRb) (AID 2282981); conditions: HepG2 Attagene TRANS GAL4-LXRb reporter, mRNA
Summary of the method: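 Cells: HepG2, transiently transfected with GAL4-UAS reporter units plus LXRb-Gal4 fusion. Treatment: 24 h. Detection: reporter mRNA by RT-PCR, 6-FAM labelling, HpaI digestion, capillary electrophoresis.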

[18] = target: human RAR-related Orphan Receptor beta (RORb), RORB (gene 6096) (UniProt Q92753); assay: ATG_RORb_TRANS: Attagene TRANS-FACTORIAL HepG2 Assay for human RAR-related Orphan Receptor beta (RORb) (AID 2283010)
Summary of the method: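 HepG2 cells were transiently transfected with multiplexed GAL4-UAS reporter units expressing chimeric nuclear receptor–GAL4 proteins, then dosed for 24 h. Reporter mRNA was quantified by RT-PCR with fluorescent labelling and capillary electrophoresis; gain of signal was fitted relative to DMSO.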

[19] = TOX21_p53_BLA_p4_viability: Viability Assessment in the Tox21 HCT-116 p53 Agonism Beta-lactamase Assay, Phase 4 (AID 2283597);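 also: hits lower the luminescence signal meaning cytotoxicity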
Summary of the method: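 Luminescent ATP readout (CellTiter-Glo, 30 min, room temperature) in the same wells as the p53 bla ratio. HCT116 cells were treated for 16 h at 37C with DMSO-dissolved compounds.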

[20] = target: Retinoic acid receptor RXR-alpha (Homo sapiens) (UniProt P19793); assay: ATG_RXRa_TRANS: Attagene TRANS-FACTORIAL HepG2 Assay for human Retinoid X Receptor alpha (RXRa) (AID 2283012)
Summary of the method: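 HepG2 cells transiently transfected with multiplexed GAL4-UAS reporter units and chimeric NR-GAL4 fusions, dosed 24 h. Reporter mRNA measured by RT-PCR, FAM labelling, HpaI digestion and capillary electrophoresis; gain-of-signal fitted relative to DMSO baseline.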

Measured: AC50

Oxysterols receptor LXR-beta (Homo sapiens), sequence (P55055 whole entry, looked up, the tested form may be a part): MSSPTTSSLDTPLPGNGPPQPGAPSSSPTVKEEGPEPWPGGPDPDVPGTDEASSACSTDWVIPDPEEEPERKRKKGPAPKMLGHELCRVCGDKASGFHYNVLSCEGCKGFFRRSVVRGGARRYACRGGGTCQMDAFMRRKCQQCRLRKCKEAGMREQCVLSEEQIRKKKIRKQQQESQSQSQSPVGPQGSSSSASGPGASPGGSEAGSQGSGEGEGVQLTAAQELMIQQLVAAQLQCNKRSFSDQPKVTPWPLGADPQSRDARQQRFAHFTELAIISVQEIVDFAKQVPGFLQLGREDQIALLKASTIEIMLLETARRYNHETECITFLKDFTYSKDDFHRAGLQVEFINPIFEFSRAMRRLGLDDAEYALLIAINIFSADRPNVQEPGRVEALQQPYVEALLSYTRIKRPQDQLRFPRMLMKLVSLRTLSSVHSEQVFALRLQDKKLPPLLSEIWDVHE
Bile acid receptor (Homo sapiens), sequence (Q96RI1 whole entry, looked up, the tested form may be a part): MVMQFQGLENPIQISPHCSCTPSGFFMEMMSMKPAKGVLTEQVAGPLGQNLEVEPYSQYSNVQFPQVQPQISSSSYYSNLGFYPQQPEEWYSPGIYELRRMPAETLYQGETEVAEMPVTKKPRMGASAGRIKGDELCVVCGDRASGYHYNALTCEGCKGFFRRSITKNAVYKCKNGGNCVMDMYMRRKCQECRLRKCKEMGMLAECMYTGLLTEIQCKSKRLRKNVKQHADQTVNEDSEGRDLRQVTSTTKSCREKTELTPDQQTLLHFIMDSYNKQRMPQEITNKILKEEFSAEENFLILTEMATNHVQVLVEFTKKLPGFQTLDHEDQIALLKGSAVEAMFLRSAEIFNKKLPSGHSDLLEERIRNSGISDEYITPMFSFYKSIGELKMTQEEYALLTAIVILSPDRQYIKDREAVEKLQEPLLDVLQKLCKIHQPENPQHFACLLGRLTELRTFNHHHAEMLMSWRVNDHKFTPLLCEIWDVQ
Oxysterols receptor LXR-alpha (Homo sapiens), sequence (Q13133 whole entry, looked up, the tested form may be a part): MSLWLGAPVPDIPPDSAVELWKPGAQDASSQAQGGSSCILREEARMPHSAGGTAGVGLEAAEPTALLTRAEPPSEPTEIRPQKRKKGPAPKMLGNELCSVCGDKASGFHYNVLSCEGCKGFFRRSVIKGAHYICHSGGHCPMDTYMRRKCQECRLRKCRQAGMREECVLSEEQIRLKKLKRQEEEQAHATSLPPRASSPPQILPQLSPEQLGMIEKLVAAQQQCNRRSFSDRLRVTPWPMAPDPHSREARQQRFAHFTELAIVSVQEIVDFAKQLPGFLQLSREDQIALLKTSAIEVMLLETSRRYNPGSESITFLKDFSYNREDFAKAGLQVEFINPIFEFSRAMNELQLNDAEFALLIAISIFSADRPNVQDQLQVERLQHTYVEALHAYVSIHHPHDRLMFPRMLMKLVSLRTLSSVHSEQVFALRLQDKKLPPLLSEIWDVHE
Peroxisome proliferator-activated receptor gamma (Homo sapiens), sequence (P37231 whole entry, looked up, the tested form may be a part): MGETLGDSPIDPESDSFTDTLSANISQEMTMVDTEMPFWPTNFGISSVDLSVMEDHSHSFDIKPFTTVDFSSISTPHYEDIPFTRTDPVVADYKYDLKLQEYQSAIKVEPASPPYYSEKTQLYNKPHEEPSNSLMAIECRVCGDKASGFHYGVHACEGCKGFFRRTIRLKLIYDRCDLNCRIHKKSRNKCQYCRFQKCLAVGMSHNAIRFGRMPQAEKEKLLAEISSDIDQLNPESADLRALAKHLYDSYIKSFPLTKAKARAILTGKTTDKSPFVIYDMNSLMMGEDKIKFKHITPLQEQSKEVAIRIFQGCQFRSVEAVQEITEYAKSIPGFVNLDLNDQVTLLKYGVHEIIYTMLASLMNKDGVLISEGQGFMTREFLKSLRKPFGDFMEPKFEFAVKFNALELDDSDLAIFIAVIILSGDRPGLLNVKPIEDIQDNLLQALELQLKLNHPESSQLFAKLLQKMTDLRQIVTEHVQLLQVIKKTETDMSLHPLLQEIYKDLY
human RAR-related Orphan Receptor gamma (RORg), RORC (gene 6097), sequence (P51449 whole entry, looked up, the tested form may be a part): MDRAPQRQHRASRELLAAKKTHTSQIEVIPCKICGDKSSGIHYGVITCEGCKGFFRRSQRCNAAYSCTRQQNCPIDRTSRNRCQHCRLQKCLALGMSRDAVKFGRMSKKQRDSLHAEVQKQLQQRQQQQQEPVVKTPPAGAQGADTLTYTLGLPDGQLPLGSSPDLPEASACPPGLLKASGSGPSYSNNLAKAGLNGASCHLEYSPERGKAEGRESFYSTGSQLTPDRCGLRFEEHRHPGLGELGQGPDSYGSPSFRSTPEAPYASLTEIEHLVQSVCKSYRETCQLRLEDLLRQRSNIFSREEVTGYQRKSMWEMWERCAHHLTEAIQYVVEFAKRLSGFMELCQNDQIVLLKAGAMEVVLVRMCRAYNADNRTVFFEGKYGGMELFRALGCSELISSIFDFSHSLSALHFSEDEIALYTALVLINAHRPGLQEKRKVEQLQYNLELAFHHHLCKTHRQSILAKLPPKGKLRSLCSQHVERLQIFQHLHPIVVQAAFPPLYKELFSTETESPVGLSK
human RAR-related Orphan Receptor beta (RORb), RORB (gene 6096), sequence (Q92753 whole entry, looked up, the tested form may be a part): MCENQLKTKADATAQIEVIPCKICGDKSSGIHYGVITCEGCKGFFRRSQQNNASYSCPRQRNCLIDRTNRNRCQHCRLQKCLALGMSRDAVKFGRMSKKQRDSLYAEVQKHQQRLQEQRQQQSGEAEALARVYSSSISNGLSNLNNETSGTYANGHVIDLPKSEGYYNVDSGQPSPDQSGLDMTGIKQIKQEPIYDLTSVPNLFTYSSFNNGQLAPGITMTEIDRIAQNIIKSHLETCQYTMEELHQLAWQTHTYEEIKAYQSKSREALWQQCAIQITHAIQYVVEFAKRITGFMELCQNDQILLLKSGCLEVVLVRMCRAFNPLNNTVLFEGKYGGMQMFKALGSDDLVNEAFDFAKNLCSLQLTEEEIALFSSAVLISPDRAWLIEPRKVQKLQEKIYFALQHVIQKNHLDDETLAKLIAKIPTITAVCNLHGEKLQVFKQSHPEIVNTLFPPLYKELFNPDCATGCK
human Thyroid Receptor alpha (THRa1), THRA (gene 7067), sequence (P10827 whole entry, looked up, the tested form may be a part): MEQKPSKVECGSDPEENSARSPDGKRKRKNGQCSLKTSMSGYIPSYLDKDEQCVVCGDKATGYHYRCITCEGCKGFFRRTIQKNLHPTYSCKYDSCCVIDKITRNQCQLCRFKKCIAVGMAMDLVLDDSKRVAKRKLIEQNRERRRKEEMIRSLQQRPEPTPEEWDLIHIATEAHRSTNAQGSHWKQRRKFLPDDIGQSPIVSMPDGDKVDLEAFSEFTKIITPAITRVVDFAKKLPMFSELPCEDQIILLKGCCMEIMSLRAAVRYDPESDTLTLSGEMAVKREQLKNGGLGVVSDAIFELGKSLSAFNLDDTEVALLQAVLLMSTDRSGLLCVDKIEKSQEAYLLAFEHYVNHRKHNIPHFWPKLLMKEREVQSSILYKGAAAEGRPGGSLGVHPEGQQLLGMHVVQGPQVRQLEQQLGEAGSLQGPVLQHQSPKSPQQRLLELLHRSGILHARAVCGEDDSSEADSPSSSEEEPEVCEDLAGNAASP
Nuclear receptor subfamily 4 group A member 2 (Homo sapiens), sequence (P43354 whole entry, looked up): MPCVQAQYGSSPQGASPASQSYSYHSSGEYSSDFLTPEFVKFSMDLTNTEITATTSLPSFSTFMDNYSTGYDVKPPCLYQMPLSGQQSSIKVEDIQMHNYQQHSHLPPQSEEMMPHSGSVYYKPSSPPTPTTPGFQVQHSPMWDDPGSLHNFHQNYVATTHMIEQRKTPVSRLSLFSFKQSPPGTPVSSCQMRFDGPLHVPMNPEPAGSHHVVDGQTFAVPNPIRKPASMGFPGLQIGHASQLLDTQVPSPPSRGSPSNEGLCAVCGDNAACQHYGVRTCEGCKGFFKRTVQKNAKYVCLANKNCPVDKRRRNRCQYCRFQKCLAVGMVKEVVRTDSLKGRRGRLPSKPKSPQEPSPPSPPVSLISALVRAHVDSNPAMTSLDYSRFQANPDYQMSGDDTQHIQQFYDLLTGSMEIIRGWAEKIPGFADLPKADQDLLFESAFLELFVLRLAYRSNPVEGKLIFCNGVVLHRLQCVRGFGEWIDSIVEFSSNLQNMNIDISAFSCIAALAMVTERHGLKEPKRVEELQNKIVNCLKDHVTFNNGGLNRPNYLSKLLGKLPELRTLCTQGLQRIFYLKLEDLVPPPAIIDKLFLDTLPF
Nuclear receptor subfamily 1 group I member 3 (Homo sapiens), sequence (Q14994 whole entry, looked up, the tested form may be a part): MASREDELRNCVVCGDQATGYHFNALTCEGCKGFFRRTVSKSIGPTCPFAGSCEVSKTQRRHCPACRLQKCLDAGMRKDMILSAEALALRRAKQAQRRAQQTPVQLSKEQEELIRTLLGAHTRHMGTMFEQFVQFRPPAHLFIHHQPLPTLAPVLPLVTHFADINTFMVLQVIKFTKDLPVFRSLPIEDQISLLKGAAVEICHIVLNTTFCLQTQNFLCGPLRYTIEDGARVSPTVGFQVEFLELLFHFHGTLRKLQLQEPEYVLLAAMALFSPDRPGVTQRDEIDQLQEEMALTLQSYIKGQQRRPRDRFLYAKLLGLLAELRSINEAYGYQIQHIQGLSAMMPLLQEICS
human Vitamin D Receptor (VDR), VDR (gene 7421), sequence (P11473 whole entry, looked up): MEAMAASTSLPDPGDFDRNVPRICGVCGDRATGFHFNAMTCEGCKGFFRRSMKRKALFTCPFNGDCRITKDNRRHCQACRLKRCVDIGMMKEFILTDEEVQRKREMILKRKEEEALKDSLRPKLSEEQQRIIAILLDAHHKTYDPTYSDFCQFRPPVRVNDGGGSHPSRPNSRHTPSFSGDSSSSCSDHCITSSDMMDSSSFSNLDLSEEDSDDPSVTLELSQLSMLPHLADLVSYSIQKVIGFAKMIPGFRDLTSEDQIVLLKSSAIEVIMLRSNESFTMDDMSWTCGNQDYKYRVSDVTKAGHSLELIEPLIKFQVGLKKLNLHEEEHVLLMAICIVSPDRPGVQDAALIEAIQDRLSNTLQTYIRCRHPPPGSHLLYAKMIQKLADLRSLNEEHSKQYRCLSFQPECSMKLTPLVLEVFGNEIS

O=C(OCc1ccccc1)c1ccccc1
active: [10] 76.8 µM
not listed: [13] | [14] | [15] | [16] | [17] | [18] | [19] | [20]
inactive: all other assays above

O=C(C(=O)c1ccccc1)c1ccccc1
inactive: [13] | [7] | [11] | [12]

O=C(CC(C(=O)OC1CCCCC1)S(=O)(=O)O)OC1CCCCC1 (stereo not given)
inactive: [1] | [2] | [13] | [4] | [15] | [7] | [16]
active: [14] 35.1 µM | [6] 47.7 µM

OCCOCCOCCOCCOCCO
inactive: [2] | [17] | [5] | [6] | [18] | [15] | [7] | [9] | [16] | [19]

Cc1cc2nc3c(=O)[nH]c(=O)nc-3n(C[C@H](O)[C@H](O)[C@H](O)CO)c2cc1C
active: [10] 47 µM
not listed: [2] | [3] | [5] | [6] | [8] | [9] | [13]
inactive: all other assays above

Clc1ccc(Sc2cc(Cl)c(Cl)cc2Cl)cc1
not listed: [1] | [2] | [7] | [10] | [11] | [12] | [14] | [15]
inactive: all other assays above
